# According to PubChem BioAssay (EPA / NIEHS):
# “And” between values parts separate entries of the source, which are not always exact repeats. Equal values may be shown once. More than one record can exist for a structure, and the calls need not agree. The source made the active and inactive calls. Rule for the calls: active = hit-call score of the fitted dose curve at least 0.9, where 1 is the maximum; inactive = score below 0.9.
# Experiments:
# [1] = BSK_hDFCGF_SRB: Viability Assessment in the BioMAP Diversity Plus: hDFCGF Assay (AID 2283061); settings: primary human foreskin fibroblasts;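 note: cells exposed to compound for 24 h before the read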
# How it was run: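 Viability was read as total protein: after 10% TCA fixation, wells were stained with 0.1% sulforhodamine B and read at 560 nm. Primary human foreskin fibroblasts were dosed for 24 h, with bidirectional fitting versus DMSO.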
# [2] = read-out: TIMP metallopeptidase inhibitor 1 (TIMP1), TIMP1 (gene 7076); test: BSK_hDFCGF_TIMP1: BioMAP Diversity Plus: hDFCGF Assay for TIMP metallopeptidase inhibitor 1 (TIMP1) Biomarker Activity (AID 2283062); settings: primary human foreskin fibroblasts; actives raise or lower the signal
# How it was run: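 TIMP-1 measured by ELISA 24 h after chemical dosing of primary human skin fibroblasts, with gain or loss fitted relative to DMSO. Parallel SRB staining (560 nm) monitored overt cytotoxicity.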
# [3] = read-out: Monokine induced gamma interferon (MIG), CXCL9 (gene 4283); test: BSK_hDFCGF_MIG: BioMAP Diversity Plus: hDFCGF Assay for Monokine induced gamma interferon (MIG) Biomarker Activity (AID 2283063); settings: primary human foreskin fibroblasts; actives raise or lower the signal
# How it was run: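 Human primary foreskin fibroblasts in the hDFCGF system, exposed to test chemical for 24 h; MIG measured by ELISA. Bidirectional curve fitting against DMSO negative control as activity baseline.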
# [4] = read-out: Matrix Metallopeptidase 1 (MMP1), MMP1 (gene 4312); test: BSK_hDFCGF_MMP1: BioMAP Diversity Plus: hDFCGF Assay for Matrix Metallopeptidase 1 (MMP1) Biomarker Activity (AID 2283064); settings: primary human foreskin fibroblasts; actives raise or lower the signal
# How it was run: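 Primary human foreskin fibroblasts exposed to chemicals for 24 h; MMP1 measured by ELISA. Cytotoxicity tracked by SRB staining in parallel cultures; bidirectional fit relative to DMSO.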
# [5] = read-out: Vascular cell adhesion molecule 1 (VCAM1), VCAM1 (gene 7412); test: BSK_hDFCGF_VCAM1: BioMAP Diversity Plus: hDFCGF Assay for Vascular cell adhesion molecule 1 (VCAM1) Biomarker Activity (AID 2283065); settings: primary human foreskin fibroblasts; actives raise or lower the signal;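 for AC50: VCAM-1 protein level quantified by ELISA after 24 h chemical exposure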
# How it was run: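 ELISA readout of VCAM-1 on human dermal fibroblast primary cultures, 24 h after chemical exposure. Gain or loss of signal fitted in both directions against DMSO baseline.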
# [6] = read-out: Plasminogen activator inhibitor-1 (PAI1), SERPINE1 (gene 5054); test: BSK_hDFCGF_PAI1: BioMAP Diversity Plus: hDFCGF Assay for Plasminogen activator inhibitor-1 (PAI1) Biomarker Activity (AID 2283066); settings: primary human foreskin fibroblasts; actives raise or lower the signal
# How it was run: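 Human foreskin fibroblasts in the hDFCGF system were dosed with compound for 24 h; PAI-1 was quantified by ELISA. Bidirectional curve fitting used DMSO as negative control and baseline.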
# [7] = read-out: Intercellular Adhesion Molecule 1 (ICAM1), ICAM1 (gene 3383); test: BSK_KF3CT_ICAM1: BioMAP Diversity Plus: KF3CT Assay for Intercellular Adhesion Molecule 1 (ICAM1) Biomarker Activity (AID 2283067); settings: primary human keratinocytes with fibroblasts; actives raise or lower the signal
# How it was run: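 Cell-surface ICAM-1 was measured by ELISA 24 h after dosing primary human skin keratinocytes co-cultured with fibroblasts. Parallel SRB staining tracked overt cytotoxicity. Gain or loss of signal was fitted relative to DMSO.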
# [8] = read-out: Interferon-gamma inducible Protein 10 (IP10), CXCL10 (gene 3627); test: BSK_KF3CT_IP10: BioMAP Diversity Plus: KF3CT Assay for Interferon-gamma inducible Protein 10 (IP10) Biomarker Activity (AID 2283068); settings: primary human keratinocytes with fibroblasts; actives raise or lower the signal
# How it was run: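 ELISA read-out of IP-10 after 24 h chemical dosing of human skin primary co-culture (keratinocytes, foreskin fibroblasts). Gain or loss of signal relative to DMSO, bidirectional curve fit.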
# [9] = BSK_KF3CT_SRB: Viability Assessment in the BioMAP Diversity Plus: KF3CT Assay (AID 2283069); settings: primary human keratinocytes with fibroblasts;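 note: total protein by sulforhodamine B staining as a cytotoxicity measure; read 24 h after compound addition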
# How it was run: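 Human keratinocyte and foreskin fibroblast co-culture exposed to chemical for 24 h. Total protein measured in parallel cultures by 0.1% sulforhodamine B staining after 10% TCA fixation, read at 560 nm; bidirectional fit relative to DMSO.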
# [10] = read-out: Interleukin-1 alpha (IL1a), IL1A (gene 3552); test: BSK_KF3CT_IL1a: BioMAP Diversity Plus: KF3CT Assay for Interleukin-1 alpha (IL1a) Biomarker Activity (AID 2283070); settings: primary human keratinocytes with fibroblasts; actives raise or lower the signal
# How it was run: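 Primary human keratinocyte plus foreskin fibroblast co-culture, dosed and measured at 24 h in 96-well plates. IL-1a level quantified by ELISA; bidirectional fit relative to DMSO.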
structure (smiles),measurement,setting,value
Cc1cc(C)nc(NC(=O)NS(=O)(=O)c2ccccc2C(=O)OC2COC2)n1,outcome,[1],inactive
same,outcome,[2],inactive
same,outcome,[3],inactive
same,outcome,[4],inactive
same,outcome,[5],inactive
same,outcome,[6],inactive
same,outcome,[7],inactive
same,outcome,[8],inactive
same,outcome,[9],inactive
same,outcome,[10],inactive
N#CN,outcome,[1],inactive
same,outcome,[2],inactive
same,outcome,[3],inactive
same,outcome,[4],inactive
same,outcome,[5],inactive
same,outcome,[6],inactive
same,outcome,[7],inactive
same,outcome,[8],inactive
same,outcome,[9],inactive
same,outcome,[10],inactive
CCN(CC)C(=O)SCc1ccc(Cl)cc1,outcome,[1],inactive
same,outcome,[2],inactive
same,outcome,[3],inactive
same,outcome,[4],inactive
same,outcome,[5],inactive
same,outcome,[6],inactive
same,outcome,[7],inactive
same,outcome,[8],inactive
same,outcome,[9],inactive
same,outcome,[10],inactive
COC(=O)c1ccccc1CS(=O)(=O)NC(=O)Nc1nc(OC)cc(OC)n1,outcome,[1],inactive
same,outcome,[2],inactive
same,outcome,[3],inactive
same,outcome,[4],inactive
same,outcome,[5],inactive
same,outcome,[6],inactive
same,outcome,[7],inactive
same,outcome,[8],inactive
same,outcome,[10],inactive
COP(=S)(OC)Oc1ccc(SC)c(C)c1,outcome,[1],inactive
same,outcome,[2],inactive
same,outcome,[3],inactive
same,AC50,[4],9.5 µM (active)
same,outcome,[5],inactive
same,outcome,[6],inactive
same,outcome,[7],inactive
same,outcome,[8],inactive
same,outcome,[9],inactive
same,outcome,[10],inactive
C[C@H]1[C@H](c2ccc(Cl)cc2)SC(=O)N1C(=O)NC1CCCCC1,AC50,[1],8.97 µM (active)
same,outcome,[2],inactive
same,outcome,[3],inactive
same,AC50,[4],5.43 µM (active)
same,outcome,[5],inactive
same,outcome,[6],inactive
same,outcome,[7],inactive
same,outcome,[8],inactive
same,outcome,[9],inactive
same,outcome,[10],inactive
CNC(=O)/C=C(\C)OP(=O)(OC)OC,outcome,[1],inactive
same,outcome,[2],inactive
same,outcome,[3],inactive
same,outcome,[4],inactive
same,outcome,[5],inactive
same,outcome,[6],inactive
same,outcome,[7],inactive
same,outcome,[8],inactive
same,outcome,[10],inactive
COc1nn(CSP(=S)(OC)OC)c(=O)s1,outcome,[1],inactive
same,outcome,[2],inactive
same,outcome,[3],inactive
same,outcome,[4],inactive
same,outcome,[5],inactive
same,outcome,[6],inactive
same,outcome,[7],inactive
same,outcome,[8],inactive
same,outcome,[9],inactive
same,outcome,[10],inactive
CNC(=O)Oc1cccc(N=CN(C)C)c1,outcome,[1],inactive
same,outcome,[2],inactive
same,AC50,[3],15.4 µM (active)
same,outcome,[4],inactive
same,AC50,[5],8.35 µM (active)
same,outcome,[6],inactive
same,outcome,[7],inactive
same,outcome,[8],inactive
same,outcome,[10],inactive
Oc1cc(Cl)ccc1Oc1ccc(Cl)cc1Cl,AC50,[1],13.1 µM (active) and 9.31 µM (active) and 17 µM (active)
same,AC50,[2],20 µM (active) [middle of 4 runs]
same,AC50,[3],20.4 µM (active) and 14.1 µM (active) and 23.9 µM (active)
same,AC50,[4],29.9 µM (active) and 12.3 µM (active) and 26.1 µM (active)
same,AC50,[5],8.72 µM (active) [middle of 4 runs]
same,AC50,[6],6.96 µM (active) and 8.43 µM (active) and 7.44 µM (active)
same,AC50,[7],32.2 µM (active) [middle of 4 runs]
same,AC50,[8],33.7 µM (active) and 29 µM (active)
same,outcome,[8],inactive
same,AC50,[9],30.1 µM (active) and 14.4 µM (active) and 28.2 µM (active)
same,AC50,[10],29.8 µM (active) [middle of 4 runs]
CCc1ccc(C(=O)NN(C(=O)c2cc(C)cc(C)c2)C(C)(C)C)cc1,outcome,[1],inactive
same,outcome,[2],inactive
same,outcome,[3],inactive
same,outcome,[4],inactive
same,outcome,[5],inactive
same,outcome,[6],inactive
same,outcome,[7],inactive
same,outcome,[8],inactive
same,outcome,[9],inactive
same,outcome,[10],inactive
COP(=O)(OC)OC=C(Cl)Cl,outcome,[1],inactive
same,outcome,[2],inactive
same,outcome,[3],inactive
same,outcome,[4],inactive
same,outcome,[5],inactive
same,outcome,[6],inactive
same,outcome,[7],inactive
same,outcome,[8],inactive
same,outcome,[10],inactive
CN1CSC(=S)N(C)C1,outcome,[1],inactive
same,outcome,[2],inactive
same,AC50,[3],14.1 µM (active)
same,outcome,[4],inactive
same,AC50,[5],9.28 µM (active)
same,AC50,[6],24.2 µM (active)
same,outcome,[7],inactive
same,outcome,[8],inactive
same,outcome,[10],inactive
